Measured values reported in publication PMC5540273 (PLoS ONE, 2017).
Read-outs that look alike come from different tables or passages of the source.

Experiments:
[1] = test system: FYN; conditions: concentration: 1 μM,replicates: in singlicate; n = 1
[2] = test system: GAK; conditions: concentration: 1 μM,replicates: in singlicate; n = 1
[3] = test system: T1, GCN2(Kin.Dom.2,S808G); conditions: concentration: 1 μM,replicates: in singlicate; n = 1
T1 construct: gene EIF2AK4

[4] = test system: GRK1; conditions: concentration: 1 μM,replicates: in singlicate; n = 1
[5] = test system: T2, GRK2; conditions: concentration: 1 μM,replicates: in singlicate; n = 1
T2 construct: gene ADRBK1

[6] = test system: T3, GRK3; conditions: concentration: 1 μM,replicates: in singlicate; n = 1
T3 construct: gene ADRBK2

[7] = test system: GRK4; conditions: concentration: 1 μM,replicates: in singlicate; n = 1
[8] = test system: GRK7; conditions: concentration: 1 μM,replicates: in singlicate; n = 1
[9] = test system: GSK3A; conditions: concentration: 1 μM,replicates: in singlicate; n = 1
[10] = test system: GSK3B; conditions: n = 1
[11] = concentration: 1 μM,replicates: in singlicate
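Note: KINOMEscan kinase panel screen.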

| SMILES | %Inh [1] | %Inh [2] | %Inh [3] | %Inh [4] | %Inh [5] | %Inh [6] | %Inh [7] | %Inh [8] | %Inh [9] | %Inh [10, 11] | %Inh ([10]; 1 µM) |
| --- | --- | --- | --- | --- | --- | --- | --- | --- | --- | --- | --- |
| CC(C)S(=O)(=O)N1CCN(Cc2ccc3c(c2)nc(NC(=O)c2ccsc2)n3C[C@H](O)c2ccccc2)CC1 [GW635815] | 73% | 0% | 10% | 35% | 0% | 8% | 7% | 10% | 2% | 0% |  |
| Cc1nnc(-c2ccc3occ(-c4ccc(S(C)=O)cc4)c3n2)o1 (stereo not drawn) | 0% | 5% | 0% | 0% | 0% | 0% | 33% | 0% | 40% | 0% |  |
| OCCn1cc(-c2cnc3nnn(Cc4ccc5ncccc5c4)c3n2)cn1 | 0% | 6% | 0% | 3% | 0% | 1% | 0% | 0% | 0% | 0% |  |
| COc1cc2nccc(Nc3ccc(Oc4ccccc4)cc3)c2cc1OC.Cl [GI261656] | 86% | 0% | 5% | 0% | 0% | 24% | 0% | 0% | 6% | 13% |  |
| O=C(Nc1cccc(Oc2ccc3nccn3n2)c1)Nc1cccc(C(F)(F)F)c1 | 31% | 4% | 27% | 0% | 0% | 0% | 1% | 0% | 0% | 0% |  |
| C[C@@H](Oc1cc(-n2cnc3cc(-c4ccncc4)ccc32)sc1C(N)=O)c1ccccc1Cl [GSK479719] | 29% | 59% | 69% | 100% | 0% | 62% | 62% | 0% | 13% | 24% |  |
| Cn1ccc2ncnc(Oc3ccc(NC(=O)Nc4cnn(C(C)(C)C)c4)c(Cl)c3)c21 | 0% | 0% | 23% | 18% | 2% | 6% | 3% | 0% | 14% | 0% |  |
| Cl.Cl.NC[C@H](CC1CCCCC1)NC(=O)c1ccc(-c2ccnc3[nH]ccc23)s1 [GSK1581428] | 17% | 87% | 0% | 93.6% | 55% | 77% | 91.9% | 96.2% | 0% | 9% |  |
| Cc1cccc(-c2nc(Nc3ccncc3)c3sccc3n2)n1 [GW869641] | 0% | 13% | 5% | 0% | 17% | 11% | 15% | 42% | 0% | 40% |  |
| Cc1ccc(CC(=O)N2CCc3cc(-c4cn(C)c5ncnc(N)c45)ccc32)cc1 [GSK2634758] | 41% | 34% | 42% | 0% | 0% | 24% | 0% | 0% | 9% | 0% |  |
| CCn1c(-c2nonc2N)nc2cncc(CNC3CCNCC3)c21.Cl [SB-747651] | 43% | 19% | 6% | 5% | 0% | 59% | 0% | 0% | 37% | 24% |  |
| CS(=O)(=O)Nc1ccc(-c2ccnc3[nH]ccc23)cc1 [GSK993273] | 0% | 26% | 0% | 18% | 0% | 22% | 71% | 76% | 0% | 17% |  |
| CCCC(=O)Nc1n[nH]c2ncccc12 [SB-601436] | 0% | 0% | 0% | 13% | 0% | 0% | 0% | 11% | 38% |  | 9% |
| O=C(NOCC1CC1)c1cc(Br)c(F)c(F)c1Nc1ccc(I)cc1Cl | 0% | 0% | 10% | 30% | 0% | 0% | 0% | 0% | 33% | 0% |  |
| C[C@@H](Oc1cc(-n2cnc3ccc(-c4ccncc4)cc32)sc1C(N)=O)c1ccccc1Cl [GSK483724] | 44% | 49% | 0% | 53% | 7% | 32% | 21% | 0% | 76% | 15% |  |
| COC(=O)c1cccc(NC(=O)NC2CCN(c3ccnc(Nc4cc(OC)c(OC)c(OC)c4)n3)C2)c1 (stereo not drawn) [GSK1379767] | 9% | 27% | 0% | 13% | 0% | 49% | 0% | 0% | 2% | 0% |  |
| COc1cccc(C2=C(Nc3cccc(Cl)c3)C(=O)NC2=O)c1 [SB-341556] | 25% | 12% | 0% | 27% | 0% | 22% | 27% | 0% | 70% |  | 35% |

| SMILES | %Inh [1] | %Inh [2] | %Inh [3] | %Inh [4] | %Inh [5] | %Inh [6] | %Inh [7] | %Inh [8] | %Inh [9] | %Inh [10, 11] | %Inh ([10]; 1 µM) |
| --- | --- | --- | --- | --- | --- | --- | --- | --- | --- | --- | --- |
| COc1cccc(OC)c1C(=O)Nc1cccc(-c2nn3ccccc3c2-c2ccnc(Nc3cccc(F)c3)n2)c1 [GSK361065] | 22% | 6% | 0% | 0% | 0% | 0% | 0% | 17% | 24% | 0% |  |
| Cn1ccc2ncnc(Oc3ccc(NC(=O)Nc4cc(C(C)(C)C)on4)c(Cl)c3)c21 | 35% | 13% | 0% | 16% | 62% | 1% | 0% | 8% | 0% | 0% |  |
| CC(C)c1nc(-c2cccc(NS(=O)(=O)c3ccccc3)c2)c(-c2ccnc(Nc3ccc4c(c3)CN(C)CC4)n2)s1 [GSK1649598] | 98.7% | 87% | 100% | 0% | 0% | 0% | 0% | 0% | 61% | 24% |  |
| Cc1ccc(C(=O)Nc2ccc(Oc3ccc4nc(NC(=O)C5CC5)cn4c3)c(F)c2)c(=O)n1-c1ccccc1 | 31% | 0% | 72% | 0% | 0% | 0% | 13% | 0% | 39% | 0% |  |
| O=c1[nH]cc(-c2ccc(O)cc2)c2sc(-c3ccncc3)cc12 [GSK1033723] | 21% | 16% | 6% | 0% | 0% | 0% | 0% | 0% | 63% | 22% |  |
| NC(=O)Nc1sc(-c2ccc(F)cc2)cc1C(N)=O [GW789449] | 20% | 37% | 34% | 12% | 0% | 0% | 87% | 26% | 0% | 17% |  |
| O=C(Nc1ccccc1)c1cccc(Oc2ccc3nccn3n2)c1 | 1% | 8% | 0% | 0% | 0% | 26% | 0% | 0% | 0% | 0% |  |
| C[C@@H](Oc1cc(-n2cnc3cc(-c4cnn(C)c4)ccc32)sc1C(N)=O)c1ccccc1Cl [GSK580432] | 47% | 95.3% | 99.2% | 4% | 38% | 0% | 85% | 0% | 0% | 0% |  |
| CC(=O)Nc1ccc(-c2cc3ncnc(SCC(=O)O)c3s2)cc1 | 0% | 59% | 0% | 0% | 11% | 19% | 6% | 0% | 0% | 3% |  |
| Cc1ccn2nc(-c3ccc(F)cc3)c(-c3ccncc3)c2c1.Cl [GW457859] | 0% | 0% | 0% | 0% | 0% | 40% | 0% | 59% | 9% | 0% |  |
| C[C@@H]1CNc2c(sc3ccc4nc(-c5ccc(O)cc5)ccc4c23)C(=O)N1 | 4% | 0% | 12% | 41% | 0% | 0% | 28% | 24% | 9% | 0% |  |
| COc1cc2ncn(-c3cc(OCC4CCCCC4)c(C(N)=O)s3)c2cc1OC [GSK204559] | 29% | 79% | 6% | 23% | 7% | 40% | 27% | 98% | 0% | 0% |  |
| CCNCC(Cc1ccccc1)NC(=O)c1cc(Br)c(-c2ccnc3[nH]ccc23)s1.Cl.Cl (stereo not drawn) [GSK1383280] | 0% | 51% | 43% | 89% | 61% | 83% | 0% | 91.9% | 0% | 14% |  |
| O=C(NCC1CC1)c1ccc(-c2cc(C(=O)NC3CC3)ccc2F)cc1 [GW810445] | 0% | 0% | 0% | 1% | 19% | 0% | 0% | 0% | 0% | 0% |  |
| Cl.Nc1n[nH]c2cc(-c3ccccn3)ccc12 [GSK2189892] | 0% | 0% | 0% | 0% | 0% | 0% | 0% | 0% | 4% | 0% |  |
| CS(=O)(=O)c1cccc(CNc2nc(Nc3ccc4c(c3)[C@@H]3C[C@@H]4CNC3=O)ncc2C(F)(F)F)c1 | 0% | 26% | 57% | 28% | 0% | 0% | 27% | 0% | 74% | 0% |  |
